gsp antag: antagonizes gsp, the McCune-Albright syndrome mutation | 340,000 tested, 0.4% active | Potency, µM (titrated, usually from 76.9 µM), actives largely listed as inhibitors | AID 624288 | gsp-mutant cells, cAMP HTRF, 30 min; calls by dose curve; cell line not stated here;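 also: intracellular cAMP measured with PDE inhibitor Ro 20-1724 present during compound exposure; nearly all actives have a fitted effect of over 65% in size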
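Cells in G418 medium, seeded 16-24 h, 37C; buffer exchange to DPBS + 1 mM CaCl2, 0.5 mM MgCl2, 0.05% BSA; cpds in DMSO + […] (300 uM stock), 30 min 37C; HTRF cAMP detection.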
CCT chaperon mod: changes cytosolic chaperonin activity; 360,000 tested, 0.3% active; activity change, % (concentration not given with the values), hits read low; AID 651819; purified chaperonin ATPase assay, HTRF ADP detection, 30 min; in the data active = activity change below about -30%
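TRiC (40 or 20 nM final, by batch activity) in 30 mM Tris pH 7.4, 100 mM KCl, 5 mM MgCl2, 1 mM DTT was treated with compound at 76 uM single dose, then 10 uM ATP, 30 min at 37 °C. ADP was read by HTRF Transcreener.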
gsp ag: activates gsp, the McCune-Albright syndrome mutation; gsp mutant cells, cAMP HTRF, 30 min; Potency, µM (highest dose often 76.9 µM), hits mostly activators; 340,000 tested, 0.13% active; AID 624287; active = well fitted activation curve with a large enough effect; inconclusive = small, poorly fitted or top-dose-only effect, or another doubt; inactive = no such curve, though single readings can be large or run the other way; cell line not stated here;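 also: phosphodiesterase inhibitor Ro 20-1724 added with compounds to block cAMP breakdown; nearly all actives have a fitted effect of over 60% in size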
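Cells in DMEM/10% FBS with G418 were pretreated with compounds in DMSO plus […] (300 uM stock) for 30 min at 37C. cAMP was measured by HTRF (cAMP-d2 plus anti-cAMP antibody-K) after 30 min at room temperature.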
RXFP1 agonist: agonists of human relaxin receptor RXFP1; Q9HBX9; HEK293T-RXFP1 cAMP TR-FRET, 30 min; response scale: percent of porcine relaxin response, buffer zero; Potency, µM (top dose mostly 57.5 µM), usual class: activators; 370,000 tested, 0.3% active; AID 2676; also: nearly all actives have a fitted effect of over 60% in size
Target sequence (Q9HBX9 whole entry, looked up): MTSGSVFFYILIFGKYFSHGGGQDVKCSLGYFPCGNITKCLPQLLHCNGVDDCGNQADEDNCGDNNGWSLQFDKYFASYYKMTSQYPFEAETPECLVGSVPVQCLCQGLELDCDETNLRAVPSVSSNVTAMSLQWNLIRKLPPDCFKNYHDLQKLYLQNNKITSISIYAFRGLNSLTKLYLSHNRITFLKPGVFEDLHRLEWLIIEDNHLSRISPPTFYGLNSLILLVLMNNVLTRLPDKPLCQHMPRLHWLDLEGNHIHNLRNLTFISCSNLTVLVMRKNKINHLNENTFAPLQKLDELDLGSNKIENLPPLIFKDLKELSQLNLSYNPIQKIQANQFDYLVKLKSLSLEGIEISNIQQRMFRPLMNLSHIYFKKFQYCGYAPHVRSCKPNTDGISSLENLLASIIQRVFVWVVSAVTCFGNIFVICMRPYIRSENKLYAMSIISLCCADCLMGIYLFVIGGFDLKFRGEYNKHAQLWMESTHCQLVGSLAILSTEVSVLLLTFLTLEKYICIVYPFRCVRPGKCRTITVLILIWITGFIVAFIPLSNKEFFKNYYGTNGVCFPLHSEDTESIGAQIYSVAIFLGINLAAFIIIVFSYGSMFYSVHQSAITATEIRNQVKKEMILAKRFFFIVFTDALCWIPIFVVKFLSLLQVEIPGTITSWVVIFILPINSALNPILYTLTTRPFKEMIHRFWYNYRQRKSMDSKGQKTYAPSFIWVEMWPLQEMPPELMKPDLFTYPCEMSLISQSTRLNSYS
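HEK293 cells stably expressing RXFP1, treated 30 min at 37C with compounds plus PDE4 inhibitor Ro 20174; cAMP measured by HTRF TR-FRET. Normalized to buffer and 29 nM porcine relaxin; EC50 by Hill fit.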
RXFP1 antag: antagonists of human relaxin receptor RXFP1; AID 1259400; 350,000 tested, 0.59% active; Q9HBX9; activity change, negative = inhibition, % at 57.5 µM; HEK293-RXFP1, relaxin-stimulated cAMP HTRF, 30 min; hits give low values;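 active = activity change of -60% or lower, but not beyond a set lower limit; inconclusive = change between -60% and -40%, or beyond the set limit; inactive = change above -40%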
Mm-Cpn inhibitor: M. maripaludis TRiC chaperonin inhibition | purified Mm-Cpn ATPase, ADP Transcreener TR-FRET | Potency, µM (top dose mostly 76.9 µM), most hits filed as inhibitors | 330,000 tested, 0.031% active; also: nearly all actives have a fitted effect of over 80% in size
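ATPase read-out: TR-FRET ADP immunoassay (anti-ADP Eu cryptate vs ADP-d2), ex 320 nm, em 590/665 nm; signal drops as ADP forms. Enzyme 25 nM, ATP 10 uM, 30 min at 37°C after 10 min compound preincubation.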
Numbers stand for hits; i = inactive; ? = inconclusive; nt = no result shown; [ ] = dose if it differs, or a comment. Hits are enriched below; roughly 1.2% of the tested compounds scored in any of these assays. Unless noted, calls follow the shape of the dose curve; as a rule, active = well fitted curve in the direction sought with a large enough effect; inconclusive = small, poorly fitted or top-dose-only effect, or another doubt; inactive = no such curve, though single readings can be large; an effect the other way counts as inactive or inconclusive.

SMILES | gsp antag | CCT chaperon mod | gsp ag | RXFP1 agonist | RXFP1 antag | Mm-Cpn inhibitor
COC(=O)C(C)Sc1ccc2nnc(-c3ccccc3)n2n1 (stereo not given) | i | i | 10µM | 25µM | i | i
CCOC(=O)N1CCN(C(=O)C2CCN(C(=O)c3ccccc3C)CC2)CC1 | i | i | i[15.4 µM] | nt | -102 | nt
CCOc1ccc(/C=C2\SC(=S)N(CCCC(=O)NCCCN3CCOCC3)C2=O)cc1 | i | -38 | i | i | i | i
Cc1cc(C)n(CC(=O)Nc2cccc(C(F)(F)F)c2)n1 | i | i | i | i | i | i
CCC(=O)N1c2ccccc2CC1C(=O)NCCN1CCN(c2cccc(C(F)(F)F)c2)CC1 (stereo not given) | nt | nt | nt | i | i | nt
Cc1ccc(-c2nc3c(C)cccn3c2Nc2ccccc2C)s1 | nt | nt | nt | i | i | nt
Cc1c(C(=O)Nc2cccc(Cl)c2)oc2ccc(S(=O)(=O)N(C)C3CCCCC3)cc12 | nt | nt | nt | i | i | nt
CCCS(=O)(=O)Nc1cccc(-c2cn3ccc(C)cc3n2)c1 | nt | nt | nt | i | nt | nt
COc1ccc(-n2nc(C(=O)N3CCN(c4cccc(C)c4)C(C)C3)c3c4ccccc4n(C)c3c2=O)cc1Cl (stereo not given) | nt | nt | nt | i | i | nt
N#Cc1c(NC(=O)C2CC(c3ccccc3Cl)=NO2)sc2c1CCC2 (stereo not given) | i | -92 | i | i | i | i
Cc1cc(/C=C2\SC(=S)NC2=O)c(C)n1-c1ccccc1 | i | i | i[15.4 µM] | i | ? | i
COC(=O)c1sc(NC(=O)c2c(F)cccc2F)c(C#N)c1C | i | i | i | i | i | i
CC1=CC(C)(C)N2C(=O)C3(C(C#N)=C(N)Oc4cc(O)ccc43)c3c(C)c(C)cc1c32 (stereo not given) | i | i | i | i | -73 | i
N#Cc1cccc(S(=O)(=O)N2CCN(c3ccnc4cc(Cl)ccc34)CC2)c1 | 25µM | i | i | i | i | i
Cc1ccc(N(Cc2cccs2)C(=O)c2ccc(Br)o2)cc1 | nt | nt | nt | i | -85 | nt
Cc1cc(-c2ccccc2)nc(N/N=C/c2ccc(O)cc2)n1 | i | i | i[15.4 µM] | i | -77 | i
O=C(O)CC/C(=N\Nc1ccc([N+](=O)[O-])cc1)c1ccccc1 | 32µM | i | i[15.4 µM] | i | i | i
Cc1cc(O)c(C(=O)/C=C/c2cccc([N+](=O)[O-])c2)c(=O)o1 | i | i | i | i | i | i
COc1ccc(NC(=O)CN(C)C(=O)c2cc(S(=O)(=O)N3CCCCCC3)ccc2OC)cc1 | i | i | i[15.4 µM] | i | -72 | i
COc1ccc(NC(=O)CN(C)C(=O)CC2CCCC2)cc1 | i | i | i[15.4 µM] | i | -74 | i
O=C(/C=C/c1cccc(Cl)c1)c1nc2ccccc2[nH]1 | i | i | i | i | -82.4 | i
CCOC(=O)C(C)Sc1ccc2nnc(-c3ccc(F)cc3)n2n1 (stereo not given) | i | i | i | i | i | i
Cc1ccc(CNC(=S)N(C)C)cc1 | i | i | i[15.4 µM] | i | i | i
CCOc1ccc(NC(=O)Nc2cc(C(C)C)c(O)cc2C)cc1 | i | i | i[15.4 µM] | i | i | i
CCN(C(=O)COC(=O)c1cc(-c2cccs2)nc2ccccc12)C1CCS(=O)(=O)C1 (stereo not given) | i | i | ? | i | i | i
SMILES | gsp antag | CCT chaperon mod | gsp ag | RXFP1 agonist | RXFP1 antag | Mm-Cpn inhibitor
Cc1cc(C)c(C)c(S(=O)(=O)N2CCN(c3ncnc4ccccc34)CC2)c1C | 35µM | i | i | i | i | i
CC1CCN(S(=O)(=O)c2cc(C(=O)N3CCN(c4cccc(Cl)c4)CC3)n(C)c2)CC1 | nt | nt | nt | i | nt | nt
OC(CN1CCN(c2ccccn2)CC1)Cn1c2ccc(Cl)cc2c2cc(Cl)ccc21 (stereo not given) | i | i | i | i | i | i
CCCc1ccccc1OCCNS(=O)(=O)c1cc2c(cc1C)OCC(=O)N2 | i | i | i[15.4 µM] | i | -61.5 | i
CCc1ccc(C(=O)COC(=O)C(Cc2c[nH]c3ccccc23)NC(=O)c2ccc(CC)cc2)cc1 (stereo not given) | nt | nt | nt | i | i | nt
O=C(NCc1ccc(Cl)cc1)C1CCN(S(=O)(=O)c2ccc(N3CCCC3=O)cc2)CC1 | i | i | i | i | -66 | i
CC(=O)N1CCCC1c1nc2ccccc2n1Cc1ccccc1Cl (stereo not given) | nt | nt | nt | i | nt | nt
CCCn1c(O)c(N=NC(=O)CNC(=O)/C=C/c2ccc(OC)cc2)c2ccccc21 | i | i | i | i | ? | i
COC(=O)c1cccc(-n2c(CCC(=O)O)ccc2-c2ccc(OC)cc2)c1 | nt | nt | nt | i | i | nt
COCc1cc(CN(C)C(=O)C2CCC(=O)N(Cc3cccc(OC)c3)C2)[nH]n1 (stereo not given) | i | i | i | i | -78 | i
COc1ccc2[nH]c3c(=O)n(CCCC(=O)NC4CCCCC4C)c(=S)[nH]c3c2c1 (stereo not given) | i | i | i[15.4 µM] | i | -66 | i
Cc1ccc(NC(=O)/C=C/c2ccc(S(=O)(=O)N3CCOCC3)cc2)cc1S(=O)(=O)N(C)C | 35.5µM | i | i[15.4 µM] | nt | i | nt
COCCCNCCCOc1ccc(Cl)cc1C(C)(C)C | i | i | i[15.4 µM] | i | ? | i
CN(C)CCOc1ccc(C(C)(C)c2ccccc2)cc1 | i | i | i[15.4 µM] | i | i | i
CCc1cc2cc3c(cc2nc1SCC(=O)Nc1cc(C)on1)OCO3 | i | i | ? | 28µM | i | i
Cc1nc2ccccn2c1C(=O)NNC(=S)Nc1ccccc1 | i | i | i | i | -89 | i
CC(C)(C)c1ccc(/C=N/NC(=O)C[n+]2ccccc2)cc1 | i | i | i | i | i | ?
COCCCN1C(=O)C(=O)/C(=C(/O)c2ccc(S(=O)(=O)N3CCCCC3)cc2)C1c1cccc(OC)c1 (stereo not given) | i | -83.7 | ? | i | i | i
